According to the supplement of paper PMC11732987, “Enantioselective OTUD7B fragment discovery through chemoproteomics screening and high-throughput optimisation” (Communications Chemistry, 2025):

What was measured:
Assay in all cases: log2 ratio of Biotin-Ahx-Ub-VS probe labelling (fragment/DMSO); higher = less target engagement (more negative = stronger competition), active = hit call of the paper (q ≤ 0.05, log2 ratio ≤ -1)
Conditions in all cases: compound concentration: 200 uM; treatment time: 3 h
[1] = target: USP9X (UniProt Q93008)
How it was run: (§1)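 HEK293T lysate (495 µg per sample, in Tris/CHAPS/IGEPAL buffer with protease inhibitors) was exposed in triplicate for 3 h to fragment at 200 µM or to vehicle, then to Biotin-Ahx-Ub-VS at 0.5 µM final for 1 h. Labelled DUBs were enriched on NeutrAvidin, digested with LysC and trypsin, and analysed by diaPASEF LC-MS/MS. Spectronaut label-free quantities were normalised to the global median, and values are average log2 ratios of fragment over vehicle from an unpaired t-test. Only proteins with ≥2 unique peptides were used.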

[2] = target: UniProt O00487
How it was run: as §1

[3] = target: UniProt O00507
How it was run: as §1

[4] = target: UniProt P51784
How it was run: as §1

[5] = target: T1, UniProt Q5T2D3
T1 sequence (whole entry): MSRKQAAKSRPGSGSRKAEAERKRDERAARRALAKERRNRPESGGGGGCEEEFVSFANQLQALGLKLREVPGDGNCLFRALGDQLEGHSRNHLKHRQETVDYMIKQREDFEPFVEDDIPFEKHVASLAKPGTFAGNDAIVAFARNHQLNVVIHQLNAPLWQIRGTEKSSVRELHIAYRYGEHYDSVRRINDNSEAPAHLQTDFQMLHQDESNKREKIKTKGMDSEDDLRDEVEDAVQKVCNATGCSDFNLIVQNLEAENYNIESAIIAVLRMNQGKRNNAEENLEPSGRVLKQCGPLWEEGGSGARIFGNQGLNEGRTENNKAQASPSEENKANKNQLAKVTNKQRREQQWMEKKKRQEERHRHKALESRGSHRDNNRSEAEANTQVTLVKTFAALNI
How it was run: as §1

[6] = target: T2, UniProt Q8TE49
T2 sequence (whole entry): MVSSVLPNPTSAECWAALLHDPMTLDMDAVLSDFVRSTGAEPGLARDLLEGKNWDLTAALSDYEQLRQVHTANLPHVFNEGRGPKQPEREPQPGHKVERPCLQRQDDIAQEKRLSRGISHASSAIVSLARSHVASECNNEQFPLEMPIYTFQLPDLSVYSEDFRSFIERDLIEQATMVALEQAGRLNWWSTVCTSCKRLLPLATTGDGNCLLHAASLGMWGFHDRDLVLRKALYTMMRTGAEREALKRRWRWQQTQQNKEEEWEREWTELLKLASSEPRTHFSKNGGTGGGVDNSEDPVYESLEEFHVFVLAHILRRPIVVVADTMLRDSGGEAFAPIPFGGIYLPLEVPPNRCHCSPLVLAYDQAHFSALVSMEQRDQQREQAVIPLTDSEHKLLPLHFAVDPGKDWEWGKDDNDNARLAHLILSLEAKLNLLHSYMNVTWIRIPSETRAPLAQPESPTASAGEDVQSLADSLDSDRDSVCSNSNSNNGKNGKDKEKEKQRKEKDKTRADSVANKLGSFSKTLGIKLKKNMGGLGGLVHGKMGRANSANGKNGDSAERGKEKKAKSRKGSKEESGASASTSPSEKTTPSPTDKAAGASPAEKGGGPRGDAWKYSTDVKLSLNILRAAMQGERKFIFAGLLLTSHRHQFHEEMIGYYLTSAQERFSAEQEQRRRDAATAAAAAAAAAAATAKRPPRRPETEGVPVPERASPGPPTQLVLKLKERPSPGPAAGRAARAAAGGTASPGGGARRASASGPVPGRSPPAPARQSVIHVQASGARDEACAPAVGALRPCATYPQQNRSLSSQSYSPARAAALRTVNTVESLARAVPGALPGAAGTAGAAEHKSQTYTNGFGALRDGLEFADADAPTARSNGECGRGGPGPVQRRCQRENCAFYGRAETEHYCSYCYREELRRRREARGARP
How it was run: as §1

[7] = target: T3, UniProt Q9P2H5
T3 sequence (whole entry): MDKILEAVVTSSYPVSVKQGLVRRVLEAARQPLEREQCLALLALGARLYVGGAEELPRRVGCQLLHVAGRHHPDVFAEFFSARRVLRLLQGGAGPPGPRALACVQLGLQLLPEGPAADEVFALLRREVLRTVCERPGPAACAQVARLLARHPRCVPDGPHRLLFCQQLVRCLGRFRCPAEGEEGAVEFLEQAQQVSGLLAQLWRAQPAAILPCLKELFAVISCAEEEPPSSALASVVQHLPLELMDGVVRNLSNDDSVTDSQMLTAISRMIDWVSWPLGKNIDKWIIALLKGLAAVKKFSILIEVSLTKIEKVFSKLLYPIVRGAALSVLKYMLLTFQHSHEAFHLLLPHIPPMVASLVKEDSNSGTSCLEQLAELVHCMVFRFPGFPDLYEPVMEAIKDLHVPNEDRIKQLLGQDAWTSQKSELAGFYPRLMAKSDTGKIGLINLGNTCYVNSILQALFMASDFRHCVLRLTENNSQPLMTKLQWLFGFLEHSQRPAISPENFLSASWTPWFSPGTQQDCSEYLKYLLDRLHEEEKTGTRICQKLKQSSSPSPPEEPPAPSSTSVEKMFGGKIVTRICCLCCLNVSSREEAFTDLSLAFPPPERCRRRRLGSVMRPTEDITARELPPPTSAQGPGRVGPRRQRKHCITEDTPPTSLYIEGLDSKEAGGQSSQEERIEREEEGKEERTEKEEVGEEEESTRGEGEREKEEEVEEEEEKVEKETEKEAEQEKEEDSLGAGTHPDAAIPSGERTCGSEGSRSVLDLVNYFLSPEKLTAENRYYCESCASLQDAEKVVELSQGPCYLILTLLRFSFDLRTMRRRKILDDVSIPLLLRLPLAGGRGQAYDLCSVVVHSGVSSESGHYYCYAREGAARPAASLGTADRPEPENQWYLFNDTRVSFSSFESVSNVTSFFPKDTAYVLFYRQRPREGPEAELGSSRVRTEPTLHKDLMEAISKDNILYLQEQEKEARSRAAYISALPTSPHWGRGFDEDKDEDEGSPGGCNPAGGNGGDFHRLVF
How it was run: as §1

[8] = target: T4, UniProt Q9UGI0
T4 sequence (whole entry): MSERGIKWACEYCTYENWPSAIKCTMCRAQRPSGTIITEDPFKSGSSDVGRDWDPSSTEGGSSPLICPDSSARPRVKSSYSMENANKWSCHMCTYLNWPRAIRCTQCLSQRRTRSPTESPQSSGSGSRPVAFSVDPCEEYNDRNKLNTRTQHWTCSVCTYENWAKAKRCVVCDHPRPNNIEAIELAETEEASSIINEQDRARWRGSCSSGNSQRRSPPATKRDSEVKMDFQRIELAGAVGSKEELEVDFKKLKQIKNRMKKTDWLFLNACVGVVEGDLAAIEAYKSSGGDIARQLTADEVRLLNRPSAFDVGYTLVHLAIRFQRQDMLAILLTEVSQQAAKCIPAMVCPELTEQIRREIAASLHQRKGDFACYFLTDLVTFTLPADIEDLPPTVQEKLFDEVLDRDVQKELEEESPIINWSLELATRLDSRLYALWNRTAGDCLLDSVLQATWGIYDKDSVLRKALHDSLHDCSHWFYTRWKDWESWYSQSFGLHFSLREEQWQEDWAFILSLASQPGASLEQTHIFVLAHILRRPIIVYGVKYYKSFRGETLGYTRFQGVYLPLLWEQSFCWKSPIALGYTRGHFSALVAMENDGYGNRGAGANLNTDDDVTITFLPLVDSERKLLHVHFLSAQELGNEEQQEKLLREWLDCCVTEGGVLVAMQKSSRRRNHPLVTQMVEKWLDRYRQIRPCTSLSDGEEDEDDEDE
How it was run: as §1

[9] = target: T5, YOD1 (UniProt Q5VVQ6)
T5 sequence (whole entry): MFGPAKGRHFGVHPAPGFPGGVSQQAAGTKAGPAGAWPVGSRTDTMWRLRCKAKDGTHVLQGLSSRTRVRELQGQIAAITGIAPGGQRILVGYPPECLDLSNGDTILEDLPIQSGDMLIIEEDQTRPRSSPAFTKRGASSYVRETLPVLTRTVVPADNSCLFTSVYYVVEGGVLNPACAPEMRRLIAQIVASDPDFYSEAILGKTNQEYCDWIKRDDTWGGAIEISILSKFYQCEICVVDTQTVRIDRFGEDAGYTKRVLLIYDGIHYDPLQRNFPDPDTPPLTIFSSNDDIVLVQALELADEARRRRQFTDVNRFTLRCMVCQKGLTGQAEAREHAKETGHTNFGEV
How it was run: as §1

Measured: log2 ratio of Biotin-Ahx-Ub-VS probe labelling

USP9X, sequence (Q93008 whole entry, the tested form may be a part): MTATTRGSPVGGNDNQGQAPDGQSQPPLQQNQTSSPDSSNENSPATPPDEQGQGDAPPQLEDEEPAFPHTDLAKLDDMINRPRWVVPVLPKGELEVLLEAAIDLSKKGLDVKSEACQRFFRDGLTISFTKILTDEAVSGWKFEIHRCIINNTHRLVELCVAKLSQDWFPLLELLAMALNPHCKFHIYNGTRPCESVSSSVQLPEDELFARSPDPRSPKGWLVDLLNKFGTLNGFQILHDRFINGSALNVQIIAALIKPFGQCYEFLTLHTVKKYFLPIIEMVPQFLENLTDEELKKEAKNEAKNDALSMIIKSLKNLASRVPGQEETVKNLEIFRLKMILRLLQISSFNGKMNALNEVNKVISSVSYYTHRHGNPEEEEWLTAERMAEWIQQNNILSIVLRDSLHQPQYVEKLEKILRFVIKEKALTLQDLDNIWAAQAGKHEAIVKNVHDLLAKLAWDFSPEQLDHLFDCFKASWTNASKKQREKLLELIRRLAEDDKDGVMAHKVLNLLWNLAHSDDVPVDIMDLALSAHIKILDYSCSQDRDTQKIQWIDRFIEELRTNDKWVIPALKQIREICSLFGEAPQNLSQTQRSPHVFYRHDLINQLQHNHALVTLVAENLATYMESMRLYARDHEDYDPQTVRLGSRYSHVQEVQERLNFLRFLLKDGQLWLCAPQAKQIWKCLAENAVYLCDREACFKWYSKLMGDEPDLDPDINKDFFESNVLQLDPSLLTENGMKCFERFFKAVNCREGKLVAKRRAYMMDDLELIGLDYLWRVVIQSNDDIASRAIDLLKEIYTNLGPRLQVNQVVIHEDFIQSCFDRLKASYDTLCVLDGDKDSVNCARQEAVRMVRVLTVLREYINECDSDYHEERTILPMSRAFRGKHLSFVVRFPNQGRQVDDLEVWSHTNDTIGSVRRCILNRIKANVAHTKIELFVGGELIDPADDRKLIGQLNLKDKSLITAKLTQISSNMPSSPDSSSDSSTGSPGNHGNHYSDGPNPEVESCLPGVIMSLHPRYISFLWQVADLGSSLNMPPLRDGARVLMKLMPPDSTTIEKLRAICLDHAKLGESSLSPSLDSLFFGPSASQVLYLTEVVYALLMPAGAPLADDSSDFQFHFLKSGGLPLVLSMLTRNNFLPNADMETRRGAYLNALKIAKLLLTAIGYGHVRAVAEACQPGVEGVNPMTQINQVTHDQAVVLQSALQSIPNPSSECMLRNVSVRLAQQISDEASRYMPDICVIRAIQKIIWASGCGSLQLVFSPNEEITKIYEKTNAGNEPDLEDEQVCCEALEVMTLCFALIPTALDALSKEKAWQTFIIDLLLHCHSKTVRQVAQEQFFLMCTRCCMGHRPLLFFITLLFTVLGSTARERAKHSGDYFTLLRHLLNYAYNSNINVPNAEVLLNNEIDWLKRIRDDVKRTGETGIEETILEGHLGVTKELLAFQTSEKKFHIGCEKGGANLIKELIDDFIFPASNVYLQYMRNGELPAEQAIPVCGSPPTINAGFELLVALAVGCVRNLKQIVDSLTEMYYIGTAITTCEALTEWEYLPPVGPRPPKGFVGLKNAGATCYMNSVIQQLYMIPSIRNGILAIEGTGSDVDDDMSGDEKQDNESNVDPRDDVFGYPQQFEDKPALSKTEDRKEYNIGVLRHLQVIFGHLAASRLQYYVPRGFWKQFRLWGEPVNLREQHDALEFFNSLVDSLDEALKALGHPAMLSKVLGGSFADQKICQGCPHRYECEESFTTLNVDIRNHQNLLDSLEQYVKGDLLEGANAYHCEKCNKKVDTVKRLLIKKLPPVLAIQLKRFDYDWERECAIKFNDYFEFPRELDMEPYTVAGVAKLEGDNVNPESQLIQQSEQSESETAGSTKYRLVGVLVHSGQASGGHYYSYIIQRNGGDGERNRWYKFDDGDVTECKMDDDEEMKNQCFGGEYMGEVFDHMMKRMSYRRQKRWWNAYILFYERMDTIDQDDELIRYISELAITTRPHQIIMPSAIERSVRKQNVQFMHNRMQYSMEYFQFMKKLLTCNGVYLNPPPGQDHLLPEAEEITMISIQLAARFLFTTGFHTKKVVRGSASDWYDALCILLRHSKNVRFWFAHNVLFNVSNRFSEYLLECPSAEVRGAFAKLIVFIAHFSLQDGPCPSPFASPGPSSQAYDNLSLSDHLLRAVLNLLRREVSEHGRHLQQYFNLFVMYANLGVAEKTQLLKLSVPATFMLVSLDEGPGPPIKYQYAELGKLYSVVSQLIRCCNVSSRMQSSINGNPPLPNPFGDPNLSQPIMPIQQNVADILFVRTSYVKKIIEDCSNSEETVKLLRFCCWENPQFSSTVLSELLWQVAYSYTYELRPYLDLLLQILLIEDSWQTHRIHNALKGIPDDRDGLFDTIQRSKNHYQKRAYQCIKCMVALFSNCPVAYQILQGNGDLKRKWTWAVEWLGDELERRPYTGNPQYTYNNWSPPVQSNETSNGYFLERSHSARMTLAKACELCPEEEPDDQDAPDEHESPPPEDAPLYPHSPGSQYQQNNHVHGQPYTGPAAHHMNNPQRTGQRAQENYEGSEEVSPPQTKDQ
UniProt P51784, sequence (P51784 whole entry): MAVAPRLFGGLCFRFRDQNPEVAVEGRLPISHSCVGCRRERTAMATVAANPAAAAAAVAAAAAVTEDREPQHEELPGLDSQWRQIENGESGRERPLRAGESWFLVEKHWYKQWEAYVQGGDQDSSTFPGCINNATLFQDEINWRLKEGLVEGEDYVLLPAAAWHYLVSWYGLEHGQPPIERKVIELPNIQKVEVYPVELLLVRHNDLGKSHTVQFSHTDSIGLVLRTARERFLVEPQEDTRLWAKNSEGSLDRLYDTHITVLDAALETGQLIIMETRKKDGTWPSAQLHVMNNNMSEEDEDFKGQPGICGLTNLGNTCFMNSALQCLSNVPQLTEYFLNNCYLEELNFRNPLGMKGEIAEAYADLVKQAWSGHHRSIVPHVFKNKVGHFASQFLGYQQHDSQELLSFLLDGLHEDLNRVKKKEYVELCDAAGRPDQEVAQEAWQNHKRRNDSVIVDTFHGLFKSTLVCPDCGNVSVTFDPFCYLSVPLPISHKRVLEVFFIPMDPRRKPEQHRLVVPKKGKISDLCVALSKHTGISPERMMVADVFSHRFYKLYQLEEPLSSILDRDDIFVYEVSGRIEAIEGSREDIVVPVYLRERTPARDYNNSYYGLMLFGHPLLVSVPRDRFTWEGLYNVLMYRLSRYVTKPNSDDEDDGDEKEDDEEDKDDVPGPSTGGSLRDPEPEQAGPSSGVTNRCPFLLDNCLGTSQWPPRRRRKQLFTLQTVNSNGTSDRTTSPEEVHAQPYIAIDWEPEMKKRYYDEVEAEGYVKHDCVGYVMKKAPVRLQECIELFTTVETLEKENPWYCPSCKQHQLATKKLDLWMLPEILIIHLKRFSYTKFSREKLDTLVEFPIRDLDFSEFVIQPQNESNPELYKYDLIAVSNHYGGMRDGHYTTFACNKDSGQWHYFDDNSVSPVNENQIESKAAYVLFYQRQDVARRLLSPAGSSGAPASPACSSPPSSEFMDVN
UniProt O00487, sequence (O00487 whole entry): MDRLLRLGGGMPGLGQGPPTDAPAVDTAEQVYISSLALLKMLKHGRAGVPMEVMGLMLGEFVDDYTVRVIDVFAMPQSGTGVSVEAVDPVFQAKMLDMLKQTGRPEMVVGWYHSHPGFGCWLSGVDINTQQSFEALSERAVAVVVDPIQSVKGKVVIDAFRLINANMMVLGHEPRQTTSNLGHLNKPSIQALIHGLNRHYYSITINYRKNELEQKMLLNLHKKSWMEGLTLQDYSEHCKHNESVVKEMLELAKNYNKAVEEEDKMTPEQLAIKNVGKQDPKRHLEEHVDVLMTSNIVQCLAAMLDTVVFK

CC(=O)C1CCCCN1C(=O)CCl (centres undefined)
inactive: [1] -0.034 | [2] -0.0675 | [3] 0.17 | [4] 0.028 | [5] -0.0455 | [6] -0.492 | [7] -0.14 | [8] 0.121 | [9] -0.0382
